Measurements: PubChem BioAssay
Unmarked numbers belong to inactive results. Calls of active or inactive are those of the source.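 How the source made its calls: active means compound raises GLP1 secretion from the human gut endocrine cells, with no numeric limit stated; inactive means the rest.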

assay: GLP1 release stimulators, primary, NCI-H716, NPC library (AID 1117341); settings: NCI-H716 cells, at 10 µM, active compounds read high; further: reference of the scale not given here

SMILES	GLP1 secretion stimulation
CCOC(=O)N1CCC(Nc2ccc(Cl)cc2N)CC1	-4.9%
OCCCc1ccccc1	4.3%
CC[C@@H]([C@H](C)O)n1ncn(-c2ccc(N3CCN(c4ccc(OC[C@@H]5CO[C@@](Cn6cncn6)(c6ccc(F)cc6F)C5)cc4)CC3)cc2)c1=O	4.8%
Nc1ncnc2c1ncn2Cc1c(F)cccc1Cl	1.9%
Cc1nc2n(c(=O)c1CCN1CCC(C(=O)c3ccc(F)cc3)CC1)CCS2	5.4%
COC(=O)c1cc(Cl)c(NC(C)=O)cc1OC	1.2%
CC(C(=O)O)c1ccc(/C=C2\CCCCC2=O)cc1 (centres undefined)	2.1%
Cn1c(O)c(N=NC(N)=S)c2ccccc21	-3.5%
OC[C@H]1O[C@@H](n2cnc3c(=S)nc[nH]c32)[C@H](O)[C@@H]1O	-1.6%
CCOC(=O)CN1CCCC1=O	-1.8%
COC(=O)/C=C(/C)N	2.3%
CCCN(CCc1cccs1)[C@H]1CCc2c(O)cccc2C1	2.4%
CCCCCCCC/C=C\CCCCCCCCN	24.7% (active)
COc1ccc(S(=O)(=O)N2c3ccc(Cl)cc3[C@@](O)(c3ccccc3Cl)[C@H]2C(=O)N2CCC[C@@H]2C(N)=O)cc1OC	-0.7%
C/C(=N/NC(=O)c1ccncc1)C(=O)O	-2.8%
O=C(O)Cc1ccc(CCNS(=O)(=O)c2ccc(Cl)cc2)cc1	-2.9%
CCOC(CN1CCN(CC(C)C(=O)c2ccccc2)CC1)c1ccccc1 (centres undefined)	-1.8%
C[C@@H]1CCN(C(=O)[C@H](CCCN=C(N)N)NS(=O)(=O)c2cccc3c2NC[C@H](C)C3)[C@@H](C(=O)O)C1	1.4%
Nc1cc(C(F)(F)F)ccc1S	20.5% (active)
c1ccc(C(O[C@H]2CCCN(CCc3ccc4c(c3)OCO4)C2)c2ccccc2)cc1	0.6%

SMILES	GLP1 secretion stimulation
CCN(CC)CCOc1ccccc1C(=O)CCc1ccccc1	5.2%
CCOCCOC(=O)/C=C/c1ccc(OC)cc1	-4%
CC1(C)S[C@@H]2[C@H](NC(=O)Cc3ccccc3)C(=O)N2[C@H]1C(=O)O (tested in a mixture with another compound)	-3.4%
Cc1cnc(NS(=O)(=O)c2ccc(N)cc2)nc1	-0.6%
CC(C)[C@H](N)C(=O)O	-4.1%
CCOC(=O)c1c(N)sc2c1CCN(Cc1ccccc1)C2	0.5%
CC1(C)CO[C@@H](CC(=O)O)CN1	-0.1%
O=Cc1ccccc1C=O	2.6%
COc1cc2c(cc1OC)C(C(C(=O)N(CCc1ccc(OC)c(OC)c1OC)CCc1ccc(OC)c(OC)c1OC)c1ccccc1)=NCC2 (centres undefined)	4.1%
CC(=O)N1CCN(c2ccc(O)cc2)CC1	3.8%
C[C@H]1O[C@@H](O[C@H]2CC[C@@]3(C)[C@H](CC[C@@H]4[C@@H]3C[C@@H](O)[C@]3(C)[C@@H](C5=CC(=O)OC5)CC[C@]43O)C2)C[C@H](O)[C@@H]1O[C@H]1C[C@H](O)[C@H](O[C@H]2C[C@H](O)[C@H](O[C@@H]3O[C@H](CO)[C@@H](O)[C@H](O)[C@H]3O)[C@@H](C)O2)[C@@H](C)O1	8%
Cc1ncc(C[n+]2csc(CCOP(=O)(O)O)c2C)c(N)n1	1%
CC(C)(Cc1c[nH]c2ccccc12)NCC(O)COc1ccccc1C#N (centres undefined)	3.9%
CCC(C(=O)NC(=O)NC(C)=O)c1ccccc1 (centres undefined)	-4.7%
CCCCCOc1ccc(C2SC(=O)NC2=O)cc1OCC (centres undefined)	3.7%
Cc1cc(N)c2cc(NC(=O)Nc3ccc4nc(C)cc(N)c4c3)ccc2n1	32.3% (active)
CC(C)NCCCC1(C(N)=O)c2ccccc2-c2ccccc21	-2.8%
CC(=O)c1ccc(OCC(=O)N2CCCCC2)cc1	0.7%
C[C@H](CCC(=O)O)[C@H]1CC[C@H]2[C@H]3[C@@H](CC[C@]12C)[C@@]1(C)CC[C@@H](O)C[C@H]1C[C@@H]3O	-1.3%
